Measured values published in PubChem BioAssay AID602244 (Sanford-Burnham Center for Chemical Genomics, 2012).
In all, about 360,000 compounds went through this assay and about 1,300 (0.36%) were called active. Many of the other results were omitted from the sample, so actives are more common in it than they were. Values without a mark were called inactive. Rule as the data show it: active = inhibition above about 34% (passing the limit was not always enough); inactive = the rest.

Target: C-X-C chemokine receptor type 6 (Homo sapiens) (UniProt O00574)
Test: blockade of CXCL16-induced CXCR6 beta-arrestin recruitment – cell-based, luminescence, CHO-K1 PathHunter, 1536-well, primary screen (AID 602244);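 also: antagonist mode with CXCL16 agonist at 10 nM final; 0% = 10 nM CXCL16 with DMSO and 100% = unstimulated wells without agonist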
Conditions: at 20 µM, active compounds read high

C-X-C chemokine receptor type 6 (Homo sapiens), sequence (O00574 whole entry, looked up): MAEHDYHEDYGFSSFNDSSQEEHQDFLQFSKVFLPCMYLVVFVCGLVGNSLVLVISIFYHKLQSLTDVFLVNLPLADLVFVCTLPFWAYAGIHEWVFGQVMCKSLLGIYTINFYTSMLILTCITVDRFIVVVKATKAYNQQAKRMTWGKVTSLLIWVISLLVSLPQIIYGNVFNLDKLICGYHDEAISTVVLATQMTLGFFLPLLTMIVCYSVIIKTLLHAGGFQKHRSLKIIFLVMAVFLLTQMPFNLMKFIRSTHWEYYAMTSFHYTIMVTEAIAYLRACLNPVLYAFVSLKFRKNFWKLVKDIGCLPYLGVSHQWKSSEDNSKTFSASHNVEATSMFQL

Row | SMILES | inhibition
1 | COc1ccc(S(=O)(=O)NCc2ccc(C(=O)N3CCC4(CC3)OCCO4)cc2)cc1 | 3.3%
2 | CCCC[N+]1(C)C2CC(OC(=O)C(CO)c3ccccc3)CC1C1OC12 (stereo not given) | 0.8%
3 | CNC(=O)O/N=C(\N)Cc1csc2ccc(Cl)cc12 | 0%
4 | CCOC(=O)C1=C(C)OC(N)=C(C(=O)OC)C12C(=O)Nc1ccc(Br)cc12 (stereo not given) | 9.8%
5 | Cn1c(O)c(C=NCCCC(=O)O)c(=O)n(C)c1=O | -3.2%
6 | C=CCN1C(=O)C2(C(C(=O)OCC)=C(N)Oc3c2c(=O)oc2ccccc32)c2ccccc21 (stereo not given) | -2.4%
7 | Cc1cccc(N2C(=O)NC(=O)/C(=C\c3cnn(-c4ccccc4)c3)C2=O)c1 | 51.1% (active)
8 | Cc1ccc(-c2nn(CCC#N)cc2C(=O)O)cc1C | 9.5%
9 | Cc1cc(C)cc(NC(=S)NC2CC3CCCC(C2)N3Cc2cccs2)c1 (stereo not given) | 3.2%
10 | CC(=O)OC1C2(CC3N4C(=O)C5(CO)SSC4(CC31O)C(=O)N5C)OC(C)C(C)(C)C2=O (stereo not given) | 99.4% (active)
11 | C/C=C/CC1(CC)C(=O)NC(=S)NC1=O | -5.1%
12 | O=C(N/N=C/c1c(O)n(Cc2ccccc2)c(=O)[nH]c1=O)c1ccccc1 | 7.9%
13 | O=C1NC(=O)C(CCOc2ccccc2)(CCc2ccccc2)C(=O)N1 | -10%
14 | CCCCC(=O)N/N=C/c1c(O)n(CC)c(=S)n(CC)c1=O | 58.7% (active)
15 | Oc1cc2c(cc1CN1CCN(c3ccccc3)CC1)OCO2 | 5.6%
